Source: PubChem BioAssay (EPA / NIEHS)
Values joined by “and” are separate entries in the source; they are usually repeats but may differ in a detail not shown here. Equal values may be shown once. Inconclusive results are not listed. Where a structure was tested more than once in an assay, its records may differ in their call. Active and inactive are the calls of the source. How the source made its calls: active means hit-call score of the fitted dose curve at least 0.9, where 1 is the maximum; inconclusive means response in the unintended direction; inactive means score below 0.9.

Experiments:
[1] = target: Tyrosine-protein phosphatase non-receptor type 13 (Homo sapiens) (UniProt Q12923); test: NVS_ENZ_hPTPN13: NovaScreen (NVS) Enzymatic Assay for human Protein Tyrosine Phosphatase Non-receptor Type 13 (PTPN13) (AID 2283205)
Method in brief: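 Cell-free assay of recombinant human PTPN13 with a fluorescent substrate, product separated by electrophoretic mobility shift and read 0.5 h after dosing. Primary screen at 25 uM in duplicate, then concentration-response up to 50 uM. Loss of signal fitted against DMSO.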

[2] = target: human Protein Tyrosine Phosphatase Non-receptor Type 4 (PTPN4), PTPN4 (gene 5775) (UniProt P29074); test: NVS_ENZ_hPTPN4: NovaScreen (NVS) Enzymatic Assay for human Protein Tyrosine Phosphatase Non-receptor Type 4 (PTPN4) (AID 2283208)
Chain of human Protein Tyrosine Phosphatase Non-receptor Type 4 (PTPN4), PTPN4 (gene 5775) (P29074 whole entry, looked up): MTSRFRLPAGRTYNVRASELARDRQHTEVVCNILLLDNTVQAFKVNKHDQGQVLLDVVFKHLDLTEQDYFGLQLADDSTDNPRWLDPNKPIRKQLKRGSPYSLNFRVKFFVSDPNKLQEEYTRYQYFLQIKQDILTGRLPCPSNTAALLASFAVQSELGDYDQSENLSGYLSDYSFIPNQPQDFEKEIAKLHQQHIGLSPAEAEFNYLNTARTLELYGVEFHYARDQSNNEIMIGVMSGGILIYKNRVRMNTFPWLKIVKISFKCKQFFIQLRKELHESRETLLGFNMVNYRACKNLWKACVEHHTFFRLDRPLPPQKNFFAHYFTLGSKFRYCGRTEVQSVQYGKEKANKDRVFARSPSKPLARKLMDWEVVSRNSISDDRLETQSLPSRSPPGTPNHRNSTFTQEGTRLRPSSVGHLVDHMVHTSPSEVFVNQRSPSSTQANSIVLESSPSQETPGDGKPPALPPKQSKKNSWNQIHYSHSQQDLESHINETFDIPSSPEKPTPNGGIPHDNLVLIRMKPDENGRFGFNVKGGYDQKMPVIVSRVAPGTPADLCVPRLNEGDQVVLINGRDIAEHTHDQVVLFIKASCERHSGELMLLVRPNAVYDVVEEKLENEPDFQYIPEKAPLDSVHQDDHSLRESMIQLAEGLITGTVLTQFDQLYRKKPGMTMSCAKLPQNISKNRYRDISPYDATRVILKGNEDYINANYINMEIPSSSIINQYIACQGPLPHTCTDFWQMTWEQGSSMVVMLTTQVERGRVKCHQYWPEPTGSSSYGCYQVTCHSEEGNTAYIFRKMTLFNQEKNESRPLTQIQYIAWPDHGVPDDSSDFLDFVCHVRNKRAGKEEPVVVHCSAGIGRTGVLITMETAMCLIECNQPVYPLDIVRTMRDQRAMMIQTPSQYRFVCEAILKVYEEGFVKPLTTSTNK
Experimental: (§1) NVS_ENZ_hPTPN4 is a biochemical, single-readout assay that uses extracted gene-proteins from SF9 in a cell-free assay. Measurements were taken 1.33 hours after chemical dosing in a 384-well plate.NVS_ENZ_hPTPN4 is one of one assay component(s) measured or calculated from the NVS_ENZ_hPTPN4 assay. It is designed to make measurements of enzyme activity, a form of enzyme reporter, as detected with fluorescence intensity signals by Fluorescence and electrophoretic mobility shift technology.Data from the assay component NVS_ENZ_hPTPN4 was analyzed into 1 assay endpoint. This assay endpoint, NVS_ENZ_hPTPN4, was analyzed in the positive analysis fitting direction relative to DMSO as the negative control and baseline of activity. Using a type of enzyme reporter, loss-of-signal activity can be used to understand changes in the enzymatic activity as they relate to the gene PTPN4. Furthermore, this assay endpoint can be referred to as a primary readout, because this assay has produced multiple assay endpoints where this one serves a enzymatic activity function. To generalize the intended target to other relatable targets, this assay endpoint is annotated to the phosphatase intended target family, where the subfamily is non-receptor tyrosine phosphatase.
(§2) Binding assays used specific radioligands (tritiated, iodinated) with non-radioactive competitive displacement ligands in agonist or antagonist protocols (as indicated) and various reference compounds and inhibitors to titrate specific binding to receptors and transporters. Most enzyme assays (CYPs, kinases, phosphatases, proteases, HDACs) used recombinant protein and specific substrates (fluorescence mostly, some colorimetric and radioactive) and inhibitors, followed by a biochemical separation of substrate and product. All assays for the biochemical HTS were initially run in duplicate at a single concentration (10 uM for CYP450 assays and 25 uM for all others). Assay-chemical combinations meeting a pre-defined threshold (e.g., 30% inhibition and other criteria defined below) were then run in singleton concentration-response format with maximum concentration of 20 uM for CYPs and 50 uM for all others. Each assay was run with positive and negative controls, and concurrent controls on every plate. The follow-up (secondary) screen tested active chemical-pairs in concentration series, as well as a few additional assays not tested in the primary screen, some selected negative inactives, and several cases re-run in the concentration series for confirmatory purposes.

[3] = target: human Protein Tyrosine Phosphatase Non-receptor Type 9 (PTPN9), PTPN9 (gene 5780) (UniProt P43378); test: NVS_ENZ_hPTPN9: NovaScreen (NVS) Enzymatic Assay for human Protein Tyrosine Phosphatase Non-receptor Type 9 (PTPN9) (AID 2283209)
Chain of human Protein Tyrosine Phosphatase Non-receptor Type 9 (PTPN9), PTPN9 (gene 5780) (P43378 whole entry, looked up): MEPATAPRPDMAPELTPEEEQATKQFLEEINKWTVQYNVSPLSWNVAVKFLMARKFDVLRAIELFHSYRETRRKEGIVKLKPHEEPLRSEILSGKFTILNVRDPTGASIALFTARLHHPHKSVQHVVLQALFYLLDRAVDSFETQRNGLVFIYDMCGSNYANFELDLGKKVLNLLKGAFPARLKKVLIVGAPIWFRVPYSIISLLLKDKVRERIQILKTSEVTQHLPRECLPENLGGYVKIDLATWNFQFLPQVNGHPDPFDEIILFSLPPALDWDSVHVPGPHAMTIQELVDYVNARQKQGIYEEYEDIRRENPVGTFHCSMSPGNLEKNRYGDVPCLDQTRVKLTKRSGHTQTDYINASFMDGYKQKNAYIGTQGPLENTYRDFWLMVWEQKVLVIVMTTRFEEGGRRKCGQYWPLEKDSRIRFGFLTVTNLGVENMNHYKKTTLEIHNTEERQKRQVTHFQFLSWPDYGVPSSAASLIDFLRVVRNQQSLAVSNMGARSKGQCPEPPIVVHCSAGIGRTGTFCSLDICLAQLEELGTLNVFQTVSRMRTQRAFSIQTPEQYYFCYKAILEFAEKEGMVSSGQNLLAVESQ
Experimental: as §1, with “NVS_ENZ_hPTPN9” for “NVS_ENZ_hPTPN4”, “plate.NVS_ENZ_hPTPN9” for “plate.NVS_ENZ_hPTPN4”, “NVS_ENZ_hPTPN9,” for “NVS_ENZ_hPTPN4,”, “PTPN9.” for “PTPN4.”
as §2

[4] = target: human Protein Tyrosine Phosphatase Receptor Type B (PTPRB), PTPRB (gene 5787) (UniProt P23467); test: NVS_ENZ_hPTPRB: NovaScreen (NVS) Enzymatic Assay for human Protein Tyrosine Phosphatase Receptor Type B (PTPRB) (AID 2283211)
Method in brief: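 Recombinant human PTPRB with a fluorescent substrate, product separated by electrophoretic mobility shift; read 1 h after dosing. Primary screen in duplicate at 25 uM; actives then retested in concentration series; loss of signal versus DMSO.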

[5] = target: Tyrosine-protein phosphatase non-receptor type 11 (Homo sapiens) (UniProt Q06124); test: NVS_ENZ_hPTPN11: NovaScreen (NVS) Enzymatic Assay for human Protein Tyrosine Phosphatase Non-receptor Type 11 (PTPN11) (AID 2283202)
Chain of Tyrosine-protein phosphatase non-receptor type 11 (Homo sapiens) (Q06124 whole entry, looked up): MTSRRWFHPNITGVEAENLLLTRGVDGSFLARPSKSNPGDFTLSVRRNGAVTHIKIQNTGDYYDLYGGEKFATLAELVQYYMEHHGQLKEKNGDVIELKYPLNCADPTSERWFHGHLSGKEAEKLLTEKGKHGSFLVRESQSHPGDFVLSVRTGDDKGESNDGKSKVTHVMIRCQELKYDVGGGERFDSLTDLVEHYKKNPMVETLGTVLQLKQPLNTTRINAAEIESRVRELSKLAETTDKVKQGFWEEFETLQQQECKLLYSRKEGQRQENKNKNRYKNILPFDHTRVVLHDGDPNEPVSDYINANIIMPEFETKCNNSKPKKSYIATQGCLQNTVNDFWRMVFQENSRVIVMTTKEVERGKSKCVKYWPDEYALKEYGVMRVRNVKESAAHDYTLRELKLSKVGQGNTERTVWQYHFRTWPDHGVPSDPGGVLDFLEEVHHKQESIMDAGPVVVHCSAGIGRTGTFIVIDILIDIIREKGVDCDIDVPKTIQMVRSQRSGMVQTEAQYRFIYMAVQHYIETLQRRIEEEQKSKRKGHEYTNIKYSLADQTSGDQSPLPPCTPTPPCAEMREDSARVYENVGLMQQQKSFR
Method in brief: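 Recombinant human PTPN11 activity on a fluorescent substrate, with substrate/product separated by electrophoretic mobility shift; read 0.5 h after dosing, loss of signal vs DMSO. Duplicate 25 uM screen, then concentration-response up to 50 uM.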

[6] = target: Tyrosine-protein phosphatase non-receptor type 12 (Homo sapiens) (UniProt Q05209); test: NVS_ENZ_hPTPN12: NovaScreen (NVS) Enzymatic Assay for human Protein Tyrosine Phosphatase Non-receptor Type 12 (PTPN12) (AID 2283204)
Method in brief: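 Single-concentration duplicates (25 uM) preceded singleton concentration-response up to 50 uM for chemicals passing threshold. Cell-free recombinant PTPN12 activity was read 1.33 h after dosing via fluorescence after mobility-shift separation; loss of signal versus DMSO.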

[7] = target: Tyrosine-protein phosphatase non-receptor type 14 (Homo sapiens) (UniProt Q15678); test: NVS_ENZ_hPTPN14: NovaScreen (NVS) Enzymatic Assay for human Protein Tyrosine Phosphatase Non-receptor Type 14 (PTPN14) (AID 2283206)
Chain of Tyrosine-protein phosphatase non-receptor type 14 (Homo sapiens) (Q15678 whole entry, looked up): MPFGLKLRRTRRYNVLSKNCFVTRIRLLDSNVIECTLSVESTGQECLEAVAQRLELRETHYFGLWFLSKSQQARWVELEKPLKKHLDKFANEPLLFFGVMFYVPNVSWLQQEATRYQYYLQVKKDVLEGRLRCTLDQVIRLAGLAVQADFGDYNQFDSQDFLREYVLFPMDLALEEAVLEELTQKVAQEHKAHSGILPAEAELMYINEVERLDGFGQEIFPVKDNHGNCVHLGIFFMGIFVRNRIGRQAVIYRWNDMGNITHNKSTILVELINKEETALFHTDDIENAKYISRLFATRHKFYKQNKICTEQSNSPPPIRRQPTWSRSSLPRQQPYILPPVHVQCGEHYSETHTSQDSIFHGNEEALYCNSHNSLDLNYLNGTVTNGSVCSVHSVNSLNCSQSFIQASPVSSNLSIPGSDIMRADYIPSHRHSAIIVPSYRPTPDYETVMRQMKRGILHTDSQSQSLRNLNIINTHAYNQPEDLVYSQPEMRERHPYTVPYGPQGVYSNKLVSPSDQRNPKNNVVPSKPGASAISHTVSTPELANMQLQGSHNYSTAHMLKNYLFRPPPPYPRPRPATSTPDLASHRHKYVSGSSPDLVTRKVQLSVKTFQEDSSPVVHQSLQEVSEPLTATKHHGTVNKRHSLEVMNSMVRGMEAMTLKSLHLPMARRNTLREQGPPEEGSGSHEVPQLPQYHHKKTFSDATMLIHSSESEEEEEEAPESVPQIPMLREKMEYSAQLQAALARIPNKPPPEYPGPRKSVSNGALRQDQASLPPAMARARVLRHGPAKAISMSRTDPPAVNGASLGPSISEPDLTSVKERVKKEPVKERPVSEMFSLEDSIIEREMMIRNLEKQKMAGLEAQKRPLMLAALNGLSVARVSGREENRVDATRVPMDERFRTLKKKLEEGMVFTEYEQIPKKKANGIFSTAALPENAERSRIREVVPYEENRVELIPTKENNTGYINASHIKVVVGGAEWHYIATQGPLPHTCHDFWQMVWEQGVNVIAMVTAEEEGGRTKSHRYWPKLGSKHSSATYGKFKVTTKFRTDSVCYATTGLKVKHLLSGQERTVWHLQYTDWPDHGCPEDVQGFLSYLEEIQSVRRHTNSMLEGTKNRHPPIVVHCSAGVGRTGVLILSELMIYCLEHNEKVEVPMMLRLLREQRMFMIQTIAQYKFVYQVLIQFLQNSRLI
Experimental: as §1, with “NVS_ENZ_hPTPN14” for “NVS_ENZ_hPTPN4”, “gene-proteins” for “gene-proteins from SF9”, “0.5 hour” for “1.33 hours”, “plate.NVS_ENZ_hPTPN14” for “plate.NVS_ENZ_hPTPN4”, “NVS_ENZ_hPTPN14,” for “NVS_ENZ_hPTPN4,”, “PTPN14.” for “PTPN4.”
Binding assays used specific radioligands (tritiated, iodinated) with non-radioactive competitive displacement ligands in agonist or antagonist protocols (as indicated) and various reference compounds and inhibitors to titrate specific binding to receptors and transporters. Most enzyme assays (CYPs, kinases, phosphatases, proteases, HDACs) used recombinant protein and specific substrates (fluorescence mostly, some colorimetric and radioactive) and inhibitors, followed by a biochemical separation of substrate and product. All assays for the biochemical HTS were initially run in duplicate at a single concentration (10 uM for CYP450 assays and 25 uM for all others). […]

[8] = target: human Protein Tyrosine Phosphatase Non-receptor Type 6 (PTPN6), PTPN6 (gene 5777) (UniProt P29350); test: NVS_ENZ_hPTPN6: NovaScreen (NVS) Enzymatic Assay for human Protein Tyrosine Phosphatase Non-receptor Type 6 (PTPN6) (AID 2283210)
Method in brief: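 Cell-free assay with recombinant PTPN6 expressed in SF9 cells, fluorescent substrate, product separated from substrate by electrophoretic mobility shift; read 1.33 hours after dosing. Primary screen in duplicate at 25 uM, actives retested in concentration series; DMSO baseline.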

[9] = target: human Protein Tyrosine Phosphatase Receptor Type F (PTPRF), PTPRF (gene 5792) (UniProt P10586); test: NVS_ENZ_hPTPRF: NovaScreen (NVS) Enzymatic Assay for human Protein Tyrosine Phosphatase Receptor Type F (PTPRF) (AID 2283213)
Method in brief: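 Cell-free fluorescence enzyme assay with recombinant protein and substrate; product separated by electrophoretic mobility shift. Read 1 h after dosing, single 25 uM duplicate screen, then concentration-response up to 50 uM; loss of signal vs DMSO.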

[10] = target: human Rho Associated Coiled-coil Containing Protein Kinase 1 (ROCK1), ROCK1 (gene 6093) (UniProt Q13464); test: NVS_ENZ_hROCK1: NovaScreen (NVS) Enzymatic Assay for human Rho Associated Coiled-coil Containing Protein Kinase 1 (ROCK1) (AID 2283214)
Chain of human Rho Associated Coiled-coil Containing Protein Kinase 1 (ROCK1), ROCK1 (gene 6093) (Q13464 whole entry, looked up): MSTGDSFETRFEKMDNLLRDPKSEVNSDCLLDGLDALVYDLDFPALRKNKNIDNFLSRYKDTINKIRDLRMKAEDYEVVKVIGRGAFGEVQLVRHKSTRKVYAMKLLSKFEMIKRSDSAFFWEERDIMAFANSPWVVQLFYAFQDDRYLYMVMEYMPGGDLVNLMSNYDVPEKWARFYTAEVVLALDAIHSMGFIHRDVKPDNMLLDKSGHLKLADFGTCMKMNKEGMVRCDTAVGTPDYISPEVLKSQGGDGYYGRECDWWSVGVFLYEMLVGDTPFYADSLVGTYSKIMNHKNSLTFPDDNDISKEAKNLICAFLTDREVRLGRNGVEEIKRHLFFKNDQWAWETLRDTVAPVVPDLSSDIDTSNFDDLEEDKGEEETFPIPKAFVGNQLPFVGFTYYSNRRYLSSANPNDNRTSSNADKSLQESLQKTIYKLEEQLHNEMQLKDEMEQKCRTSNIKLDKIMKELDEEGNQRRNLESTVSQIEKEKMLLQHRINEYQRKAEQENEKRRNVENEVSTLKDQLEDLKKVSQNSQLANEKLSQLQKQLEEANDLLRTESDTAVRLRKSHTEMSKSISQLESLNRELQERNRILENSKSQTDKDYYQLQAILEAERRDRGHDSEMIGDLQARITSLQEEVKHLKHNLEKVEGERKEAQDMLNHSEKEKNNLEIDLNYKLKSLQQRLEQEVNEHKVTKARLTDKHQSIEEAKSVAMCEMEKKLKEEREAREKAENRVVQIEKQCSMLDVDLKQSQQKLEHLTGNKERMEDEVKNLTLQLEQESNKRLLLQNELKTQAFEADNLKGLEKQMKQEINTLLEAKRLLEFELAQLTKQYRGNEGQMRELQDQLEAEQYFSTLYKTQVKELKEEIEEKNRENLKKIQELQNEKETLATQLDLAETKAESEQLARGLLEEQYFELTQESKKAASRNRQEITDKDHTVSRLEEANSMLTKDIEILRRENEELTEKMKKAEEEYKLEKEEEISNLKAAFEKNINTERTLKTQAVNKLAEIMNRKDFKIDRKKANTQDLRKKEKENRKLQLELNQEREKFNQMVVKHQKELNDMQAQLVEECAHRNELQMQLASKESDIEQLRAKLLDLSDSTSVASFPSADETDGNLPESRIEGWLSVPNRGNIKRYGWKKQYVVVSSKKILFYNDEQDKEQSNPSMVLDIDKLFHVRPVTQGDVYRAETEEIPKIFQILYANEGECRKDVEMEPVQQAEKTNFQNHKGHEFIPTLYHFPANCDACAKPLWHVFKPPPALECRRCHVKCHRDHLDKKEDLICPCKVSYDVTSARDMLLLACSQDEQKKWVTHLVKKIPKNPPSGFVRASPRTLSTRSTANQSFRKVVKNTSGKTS
Method in brief: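 Cell-free recombinant human ROCK1 activity assay; fluorescent substrate and product separated by electrophoretic mobility shift, read 1 h after dosing. Screened in duplicate at 25 uM; loss of signal versus DMSO baseline scored as inhibition.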

For O=C(Nc1ccc([N+](=O)[O-])cc1Cl)c1cc(Cl)ccc1O, the AC50 [1] was 18.7 µM (active).
For CCC(C)OC(=O)N1CCCCC1CCO (stereo not drawn), the outcome [2] was “inactive” and the outcome [3] was “inactive”.
In the case of CCNc1nc(N)nc(Cl)n1, the outcome [4] was “inactive”.
In the case of S=C(S)NCCNC(=S)S.[Mn+2].[S-]C([S-])=NCCN=C([S-])[S-].[Zn+2], the AC50 [5] was 463 nM (active) and 603 nM (active), the AC50 [6] was 486 nM (active) and 1.35 µM (active) and the AC50 [1] was 3.5 µM (active) and 7.66 µM (active) and 4.12 µM (active). The AC50 [7] was 25 µM (active), the AC50 [2] was 183 nM (active) and 38.9 nM (active) and the AC50 [3] was 419 nM (active) and 26.1 nM (active). The AC50 [8] was 3.57 µM (active) and 30.5 µM (active), the AC50 [4] was 22.4 nM (active) and 4.12 µM (active) and the AC50 [9] was 1.38 µM (active) and 1.98 µM (active). For the same compound, the outcome [9] was “inactive” and the outcome [10] was “inactive”.
S=C([S-])NCCNC(=S)[S-].[Mn+2] was tested, and the AC50 [5] was 144 nM (active), the AC50 [6] was 479 nM (active) and the AC50 [1] was 0.594 µM (active). The AC50 [7] was 13.8 µM (active), the AC50 [2] was 3.5 nM (active) and the AC50 [3] was 0.00231 µM (active). For the same compound, the AC50 [8] was 34.7 µM (active), the AC50 [4] was 465 nM (active) and the AC50 [9] was 6.35 µM (active).
For c1ccc(Nc2ccccc2)cc1, the outcome [2] was “inactive”.
With N#CSCSc1nc2ccccc2s1 the outcome [9] was “inactive”.
In the case of CC(C)(c1ccc(O)cc1)c1ccc(O)cc1, the outcome [4] was “inactive” and the outcome [10] was “inactive”.
For O=C(O)C1(C(=O)Nc2ccc(Cl)cc2Cl)CC1, the AC50 [5] was 6940 nM (active), the AC50 [6] was 25000 nM (active) and the AC50 [1] was 3.91 µM (active). The AC50 [2] was 3230 nM (active), the AC50 [3] was 4.28 µM (active) and the outcome [9] was “inactive”.
CCCOC(=O)NCCCN(C)C was tested, and the outcome [9] was “inactive”.
CN(C)C(=O)Nc1ccc(Cl)c(Cl)c1 was tested, and the outcome [9] was “inactive”.
For CC(C)CCCCCCc1ccc(O)cc1, the outcome [5] was “inactive”, the outcome [1] was “inactive” and the outcome [7] was “inactive”. The outcome [3] was “inactive”, the outcome [9] was “inactive” and the outcome [10] was “inactive”.
COc1nc(C)nc(NC(=O)NS(=O)(=O)c2ccccc2OCCCl)n1 was tested, and the outcome [2] was “inactive” and the outcome [3] was “inactive”.
With CCCN(CCC)c1c([N+](=O)[O-])cc(C(F)(F)F)c(N)c1[N+](=O)[O-] the outcome [6] was “inactive”, the outcome [2] was “inactive” and the AC50 [3] was 19.9 µM (active). The outcome [8] was “inactive”.
COC(=O)c1ccccc1S(=O)(=O)NC(=O)Nc1nc(OC(F)F)cc(OC(F)F)n1 was tested, and the outcome [4] was “inactive”.
For Oc1ccc(C(c2ccc(O)cc2)C(Cl)(Cl)Cl)cc1, the outcome [5] was “inactive”.
In the case of CCCN(CCC)C(=O)SCC, the outcome [4] was “inactive”.
With CSC(=O)c1cccc2nnsc12 the outcome [2] was “inactive” and the outcome [10] was “inactive”.
